The record followed here is ChEMBL document CHEMBL3988442, “University of Dundee, Small-Polar-MMV Screening Library” (2021).

Assay [1] has as its target T1, Aspartate--tRNA(Asp/Asn) ligase (Mycobacterium tuberculosis (strain ATCC 25618 / H37Rv)) (UniProt P9WFW3). Also: in the data most compounds retested in dose-response had high values.
T1 sequence (whole entry): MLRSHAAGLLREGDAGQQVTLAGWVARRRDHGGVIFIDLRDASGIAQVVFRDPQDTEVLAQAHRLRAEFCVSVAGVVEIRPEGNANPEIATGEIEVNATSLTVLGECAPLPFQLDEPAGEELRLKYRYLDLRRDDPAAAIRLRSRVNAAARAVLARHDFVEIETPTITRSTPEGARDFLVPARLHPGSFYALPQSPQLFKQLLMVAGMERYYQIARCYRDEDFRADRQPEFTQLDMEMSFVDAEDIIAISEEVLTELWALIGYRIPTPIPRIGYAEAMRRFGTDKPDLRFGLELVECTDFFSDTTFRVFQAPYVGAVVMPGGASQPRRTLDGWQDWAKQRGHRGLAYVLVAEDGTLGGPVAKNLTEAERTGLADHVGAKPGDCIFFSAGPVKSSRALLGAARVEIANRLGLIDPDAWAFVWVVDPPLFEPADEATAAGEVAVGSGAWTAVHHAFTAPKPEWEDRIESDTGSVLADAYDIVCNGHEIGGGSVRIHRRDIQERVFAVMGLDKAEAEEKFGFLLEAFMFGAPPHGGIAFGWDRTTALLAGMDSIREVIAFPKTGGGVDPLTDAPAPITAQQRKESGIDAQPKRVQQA
The assay can be described thus: Assay for Asp RNA synthetase-1 from Mycobacterium tuberculosis. The format is functional. Also on record: scale not given: direction of the effect not stated beside the values. As to conditions: 30 µM.

Assay [2] deals with Shiga toxin 2 (Escherichia coli O157:H7) (UniProt P09385+P09386). Description: E. coli 0.157:H7 Shiga Toxin SOP - stx2 screening assay. Format: functional. Also on record: scale not given: direction of the effect not stated beside the values. As to conditions: 30 µM.

Turning to `Cc1ccc(CN2CC[C@H]3OCC[C@@H](c4nc(C)no4)[C@H]3C2)cc1`, the figures for the Percent Effect in assay [1] and in assay [2] were -5.18% and 8.54%, respectively.

Take `CC(C)COCC(NC(=O)c1ccccn1)c1ccco1` (centres undefined): the Percent Effect in assay [1] was -1.2%; in assay [2] it was 28%.

As to `CC(=O)N1CC(Cc2nccc3ccn(C)c23)C1`, the Percent Effect is 1.31% in assay [1] and -32.1% in assay [2].

Take `CCO[C@@H]1CO[C@@]2(CCCN(Cc3scnc3C)C2)C1`: the Percent Effect in assay [1] is -7.13%; in assay [2] it was -25%.

With `C1CC(CN2CCO[C@H]3[C@H](OCC4CC4)CC[C@@H]32)CCO1`, the values for the Percent Effect in assay [1] and in assay [2] were 0.999% and -6.68%, respectively.

Regarding `COc1ccccc1OCC(=O)NS(=O)(=O)c1ccc(C)s1`, the Percent Effect in assay [1] is -0.394%; in assay [2], 3.1%.

Turning to `c1ccc(-n2nnnc2CN2CCCC(Cn3cncn3)C2)cc1` (centres undefined), the Percent Effect is 2.98% in assay [1] and 6.15% in assay [2].

`O=C(c1cccnc1)N1CCCC(c2cc(C(F)F)n3ncnc3n2)C1` (centres undefined): the figures for the Percent Effect in assay [1] and in assay [2] were 5.29% and 8.99%, respectively.

With `Cn1c(Nc2cn[nH]c2)c(C#N)c(=O)n(C)c1=O`, the Percent Effect in assay [1] is -0.24%; in assay [2] it was -19.1%.

In the case of `Cc1nc(CNCc2c(C)nn(C)c2N2CCOCC2)cs1`, the Percent Effect is -5.61% in assay [1] and 23.3% in assay [2].

Take `Cn1ccnc1CN1CCN(CC(O)c2cccc(F)c2)CC1` (centres undefined): the Percent Effect in assay [1] worked out at 1.53%; in assay [2] it was 14%.

Turning to `COc1ccc(C(CO)NC(=O)Nc2cccc(C#N)c2)cc1` (centres undefined), the Percent Effect in assay [1] was 3.45%; in assay [2] it was -32.6%.

In the case of `CC(C)(C)c1nnc(CN2CCn3c(nnc3C3CC3)C2)o1`, the Percent Effect in assay [1] was 8.8%; in assay [2], -5.14%.

For the molecule `Cc1cc(CN2CCN(c3nn4cc(C)nc4s3)CC2)on1`, the Percent Effect was -0.8% in assay [1] and -27.6% in assay [2].

In the case of `Cc1nccn1CC1CCCN1CCCc1nc(-c2cccs2)no1` (centres undefined), the results for the Percent Effect in assay [1] and in assay [2] were 5.89% and 16.4%, respectively.

For `O=C(c1ccco1)N1CCC2(CCC(=O)N2Cc2cccc(F)c2)CC1`, the Percent Effect is 1.32% in assay [1] and -6.58% in assay [2].

`Cc1cc(C)n(CC2CCCN2C(=O)c2cc[nH]n2)n1` (centres undefined): the values for the Percent Effect in assay [1] and in assay [2] were -3.22% and -26.2%, respectively.
